An excerpt weighted towards active compounds, which were near 6.3% of everything screened.
tim23-1 inh = inhibits growth of tim23-1 mutant yeast. S. cerevisiae tim23-1 growth, BacTiter-Glo luminescence, 24 h. inhibition, % at 20 µM. 330,000 compounds, 1.3% hits;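 active = growth inhibition of the mutant yeast at or above 50%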;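 note: temperature-sensitive mutant grown at 25 °C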
Mdm2-MdmX inh = human Mdm2/MdmX binding inhibition; inhibition, % at 8 µM; 330,000 compounds, 3% hits; SaOS-2 split-luciferase Mdm2/MdmX complementation, luminescence; AID 485346; O15151+Q00987;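 active = inhibition of at least 50% at 8 µM in the primary screen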
Target sequence (O15151 whole entry, looked up): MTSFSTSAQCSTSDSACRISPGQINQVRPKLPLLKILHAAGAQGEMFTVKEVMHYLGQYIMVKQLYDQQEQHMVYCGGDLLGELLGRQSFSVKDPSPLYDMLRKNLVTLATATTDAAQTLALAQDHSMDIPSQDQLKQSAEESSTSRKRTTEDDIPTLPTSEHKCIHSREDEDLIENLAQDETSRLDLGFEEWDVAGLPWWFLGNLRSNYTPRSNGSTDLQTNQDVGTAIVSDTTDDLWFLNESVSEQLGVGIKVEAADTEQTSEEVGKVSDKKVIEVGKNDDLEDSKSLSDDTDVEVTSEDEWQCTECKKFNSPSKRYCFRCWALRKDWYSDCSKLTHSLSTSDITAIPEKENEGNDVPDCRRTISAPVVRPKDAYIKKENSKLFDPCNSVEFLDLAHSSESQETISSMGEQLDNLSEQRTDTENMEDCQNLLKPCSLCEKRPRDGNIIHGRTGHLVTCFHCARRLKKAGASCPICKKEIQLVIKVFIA
Target sequence (Q00987 whole entry, looked up): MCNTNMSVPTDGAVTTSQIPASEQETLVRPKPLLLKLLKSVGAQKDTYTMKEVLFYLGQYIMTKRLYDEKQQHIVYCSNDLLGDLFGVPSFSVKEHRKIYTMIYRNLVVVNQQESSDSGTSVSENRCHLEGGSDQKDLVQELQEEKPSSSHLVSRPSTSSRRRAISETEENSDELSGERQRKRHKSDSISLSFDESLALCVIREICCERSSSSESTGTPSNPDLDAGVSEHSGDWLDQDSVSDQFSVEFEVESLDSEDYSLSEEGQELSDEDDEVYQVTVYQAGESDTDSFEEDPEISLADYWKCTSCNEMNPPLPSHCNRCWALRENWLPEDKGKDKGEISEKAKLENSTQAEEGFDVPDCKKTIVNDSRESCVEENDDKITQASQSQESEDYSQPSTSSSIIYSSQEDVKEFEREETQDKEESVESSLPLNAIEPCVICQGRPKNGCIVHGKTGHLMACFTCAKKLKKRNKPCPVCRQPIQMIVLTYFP
tim10-1 inh = growth inhibitors of tim10-1 mutant yeast; S. cerevisiae tim10-1 ts strain growth, BacTiter-Glo, 24 h; inhibition, % at 20 µM; 330,000 compounds, 2.2% hits;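 active = inhibition of at least 40%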;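 note: mutant grown at 25 °C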
MPTP inh = blocks calcium-induced mitochondrial swelling. isolated mouse mitochondria, Ca2+ swelling absorbance, 30 min. inhibition, % at 10 µM. 360,000 compounds, 1.4% hits;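 active = inhibition of 50% or more, scaled per plate between neutral and stimulator controls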
TIM10 inh = inhibits growth of TIM10 yeast strain | S. cerevisiae TIM10 strain growth, BacTiter-Glo luminescence, 24 h | inhibition, % at 10 µM | 330,000 compounds, 1.4% hits | AID 463195;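 active = inhibition of 40% or more at the single tested concentration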;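 note: wild-type TIM10 isogenic control strain grown at permissive 25 °C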
Mdm2-MdmX conf = human Mdm2/MdmX binding inhibition, confirmed. luminescent assay. 10,000 compounds, 55% hits. inhibition, % at 8 µM. shares compounds with Mdm2-MdmX inh; in the data active = inhibition above about 40%
Full FLuc ctr = full-length luciferase inhibition in Mdm2/MdmX counter-screen; shares compounds with Mdm2-MdmX inh; SaOS-2 full-length luciferase counterscreen, luminescence; inhibition, % at 8 µM; 6,200 compounds, 77% hits; AID 504607;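 active = mean inhibition at 8 µM reaching about 37%, which flags the compound as non-specific, limit read from the data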;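 note: p53-null SaOS-2 cells with luciferase driven by a doxycycline-inducible promoter; compound on cells about two nights before reading with doxycycline added after day one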
Large screens that a line does not name were inactive (follow-up assays come after a bar, where shown).

CCCC(=O)Nc1ccc2c(c1)C(=O)NC2=O	none
O=C(c1ccc([N+](=O)[O-])cc1Cl)N1CCN(Cc2ccccc2)CC1	none (no result: tim23-1 inh, Mdm2-MdmX inh, tim10-1 inh, TIM10 inh)
CCCNS(=O)(=O)c1cccc(C(=O)OCc2cc(=O)oc3cc(OC)ccc23)c1	Mdm2-MdmX inh 70 | Mdm2-MdmX conf 56 | Full FLuc ctr 66
Nc1c(-c2ccc(C(F)(F)F)cc2)nc2ncccn12	none (no result: tim23-1 inh, Mdm2-MdmX inh, tim10-1 inh, TIM10 inh)
COc1ccc2nc(C)cc(Nc3ccc(N4CCN(C)CC4)cc3)c2c1	Mdm2-MdmX inh 99.0 | Mdm2-MdmX conf 89.6 | Full FLuc ctr 36.5
O=C(N/N=C/c1c[nH]c2ccccc12)c1cc(-c2cccc3ccccc23)n[nH]1	Mdm2-MdmX inh 58 | Mdm2-MdmX conf inactive
COc1cc(OCc2ccccc2)c(C(=O)/C=C/c2ccc3c(c2)OCO3)c(OC)c1OC	Mdm2-MdmX inh 70.1 | Mdm2-MdmX conf inactive
COc1ccc(C(=O)NC(=S)NNC(=O)c2ccc3ccccc3n2)cc1	Mdm2-MdmX inh 55.7 | Mdm2-MdmX conf inactive | Full FLuc ctr 52.1
O=Cc1ccccc1Oc1ccccc1	none
COc1ccc(CNC(=O)C[C@H]2C[C@H](C(=O)N3CCOCC3)[C@@]3(CCC4CCCC4)c4[nH]c5cc(-c6ccco6)ccc5c4CCN3C2=O)cc1OC	Mdm2-MdmX inh 53.1 | Mdm2-MdmX conf inactive
C[C@@H]1CN([C@H](C)CO)C(=O)c2c(c3ccccc3n2C)-c2ccccc2CO[C@H]1CN(C)C(=O)CCC(F)(F)F	none (no result: tim23-1 inh, Mdm2-MdmX inh, tim10-1 inh, TIM10 inh)
CC1(C)CC(=O)C/C(=N\NC(=S)NCc2ccccc2)C1	none
c1ccc(Cn2ncc3c(N4CCN(c5ccccc5)CC4)ncnc32)cc1	none (no result: tim23-1 inh, Mdm2-MdmX inh, tim10-1 inh, TIM10 inh)
CCc1nonc1NC(=O)c1oc2ccc(F)cc2c1C	none
Cc1ccc(OCCN2CCN(CC(O)Cn3c4ccccc4c4ccccc43)CC2)cc1 (centres undefined)	Mdm2-MdmX inh 85 (no result: MPTP inh) | Mdm2-MdmX conf inactive
COc1cccc(CN(C)C(=O)c2cccc(S(=O)(=O)Nc3cccc(C)c3)c2)c1OC	none (no result: tim23-1 inh, Mdm2-MdmX inh, tim10-1 inh, TIM10 inh)
Cc1c([N+](=O)[O-])c2ccc(O)cc2n1-c1ccccc1	Mdm2-MdmX inh 66 | Mdm2-MdmX conf 65 | Full FLuc ctr inactive
COc1cccc(-c2cc3nc(NCCN4CCCC4)n(C)c(=O)c3s2)c1	none (no result: tim23-1 inh, Mdm2-MdmX inh, tim10-1 inh, TIM10 inh)
COc1cccc(/C=C2\SC(=S)N(CCCC(=O)N3CCCCC3)C2=O)c1	Mdm2-MdmX inh 87.8 | Mdm2-MdmX conf 62.5 | Full FLuc ctr inactive
N#Cc1c(SCC(=O)Nc2ccc(Cl)cc2Cl)sc2c(O)cc(=O)[nH]c12	Mdm2-MdmX inh 62.2 | Mdm2-MdmX conf inactive
CN(C(=O)COC(=O)COc1ccc2ccccc2c1)c1ccccc1	none (no result: tim23-1 inh, Mdm2-MdmX inh, tim10-1 inh, TIM10 inh)
Cc1cc(C)c(-c2csc(NC(=O)c3n[nH]c(=O)c4ccccc34)n2)c(C)c1	Mdm2-MdmX inh 59.9 | Mdm2-MdmX conf 62.0 | Full FLuc ctr 67.5
Nc1nnc(CC(=O)N/N=C/c2ccc(-c3ccc(Cl)cc3Cl)o2)s1	Mdm2-MdmX inh 67.8 | Mdm2-MdmX conf inactive | Full FLuc ctr 82.7
COC(=O)c1ccc(N2CCN(S(=O)(=O)c3ccc(Br)cc3)CC2)c([N+](=O)[O-])c1	none
CC(=O)c1ccc(-c2ccc(C(=O)Nc3nc(-c4ccccn4)cs3)o2)cc1	Mdm2-MdmX inh 91.4 | Mdm2-MdmX conf 86.2 | Full FLuc ctr 40.4
O=C(NCCN1CCC(n2c(=O)[nH]c3ccccc32)CC1)c1ccc(F)cc1F	none (no result: tim23-1 inh, Mdm2-MdmX inh, tim10-1 inh, TIM10 inh)
COc1ccc(-c2oc3ccccc3c(=O)c2OC(=O)c2ccc(C)cc2)cc1	Mdm2-MdmX inh 79.5 | Mdm2-MdmX conf 52.7 | Full FLuc ctr inactive
NC(N)=N/N=C/c1ccc(OCc2ccccc2)cc1	Mdm2-MdmX inh 55 | Mdm2-MdmX conf inactive
COc1ccc(-c2nc(NC(=O)c3cc(C(C)(C)C)nn3C)sc2C)cc1	Mdm2-MdmX inh 60.7 | Mdm2-MdmX conf inactive
NS(=O)(=O)c1ccc(N2N=C(c3ccc(Br)cc3)CC2c2ccc(F)cc2)cc1 (centres undefined)	Mdm2-MdmX inh 72.3 | Mdm2-MdmX conf inactive | Full FLuc ctr 75.2
CC1OC(CCc2cccc(Cl)c2)Cc2[nH]c(=S)[nH]c(=O)c21 (centres undefined)	none (no result: tim23-1 inh, Mdm2-MdmX inh, tim10-1 inh, TIM10 inh)
CN1CCN(C(=O)CCN2C(=O)/C(=C\c3ccc(Cl)cc3)SC2=S)CC1	none
